Rows were chosen to be rich in hits. Some 4.7% of all compounds tested hit in one or more screens of this group.
TRHR agonist: TRH receptor (human) agonism | P34981 | TRHR cells, calcium flux fluo-8, FDSS agonist mode | activation, % at 2 µM | 360,000 compounds, 0.18% hits
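Fluo-8-loaded TRHR cells; 10 s baseline, compound added, kinetic Ca2+ fluorescence read 1/s, agonist mode.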
D1 antagonist: antagonists of human D1 dopamine receptor; HEK293 TREx D1 cells, calcium flux, dopamine EC80; active compounds read low; P21728; 360,000 compounds, 3.2% hits; activity change, negative = inhibition, % at 10 µM; AID 504652; in the data active = activity change below about -30%
Target sequence (P21728 whole entry, looked up): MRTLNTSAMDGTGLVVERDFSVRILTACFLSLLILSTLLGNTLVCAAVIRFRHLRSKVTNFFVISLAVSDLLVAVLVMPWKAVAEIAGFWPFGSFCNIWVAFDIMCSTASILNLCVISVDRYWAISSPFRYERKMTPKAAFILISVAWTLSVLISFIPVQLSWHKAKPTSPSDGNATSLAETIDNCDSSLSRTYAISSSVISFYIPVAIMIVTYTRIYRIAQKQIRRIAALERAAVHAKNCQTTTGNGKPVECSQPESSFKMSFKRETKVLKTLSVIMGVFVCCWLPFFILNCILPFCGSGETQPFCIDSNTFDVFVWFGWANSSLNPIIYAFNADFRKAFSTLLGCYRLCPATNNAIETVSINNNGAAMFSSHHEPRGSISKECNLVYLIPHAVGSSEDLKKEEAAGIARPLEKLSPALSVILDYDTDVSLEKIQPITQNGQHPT
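Allosteric or orthosteric antagonism assessed as attenuation of the calcium response to EC80 dopamine, added 180 s after compound, in induced HEK293 Trex D1 cells loaded with no-wash calcium dye.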
D1 PAM: enhances dopamine response at the human D1 receptor; potentiation, % at 10 µM; 360,000 compounds, 0.036% hits; HEK293 TREx D1 cells, calcium flux, dopamine EC20 potentiation; P21728; in the data active = potentiation above about 30%
TRHR PAM: TRH receptor (human) allosteric enhancement. P34981. TRHR cells, fluo-8 calcium fluorescence, EC20 TRH enhancement. enhancement, % at 2 µM. 360,000 compounds, 0.66% hits. AID 493056; in the data active = enhancement above about 30%
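TRHR-expressing cells loaded with fluo-8 calcium dye were read kinetically (ex 480/em 530) during compound addition, then stimulated with an EC20 of TRH (10 nM final). Enhancement of the Gq-mediated intracellular calcium response was scored.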
D1 agonist: human D1 receptor agonism; HEK293 T-REx D1 cells, calcium flux, agonist mode; AID 504660; P21728; 360,000 compounds, 1% hits; activation, % at 2 µM
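Tetracycline-induced HEK293 TREx D1 cells, force-coupled to calcium signalling, were dye-loaded with a no-wash calcium kit. Compound was pin-added after a 10 s baseline. Fluorescence was read kinetically at 1 cycle/s for 180 s, with calcium rises flagged as agonism.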
Large screens that a line does not name were inactive. Cut-off read from the data, not from the text of the source, unless noted: active = activation above about 30%; inactive = the rest.

C[C@@H]1C[C@@H]2OC(=O)[C@]3(C)[C@H]2[C@@H](OC3(C)O)[C@]2(C)C(=O)C=C[C@H]12 (some centres not stated)	D1 antagonist -37
CCc1ccc(NC(=O)CSC2=C(C#N)C(c3ccco3)C3=C(CCCC3=O)N2)cc1 (configuration not stated)	D1 antagonist -61
CCOc1cccc2sc(N(CCN(C)C)C(=O)c3cc4ccccc4cc3OC)nc12	D1 antagonist -70.4, D1 agonist 32.8
Cc1cc(N2CCOCC2)nc(NCc2ccccc2)n1	D1 antagonist -63, D1 agonist 45
COc1cccc(C(=O)c2cn(CC(=O)NCc3ccccc3)c3nc(C)ccc3c2=O)c1	none
O=C(Cn1c(=O)n(Cc2nc(-c3ccccc3)no2)c(=O)c2cc3c(cc21)OCO3)Nc1ccc(Cl)cc1	none
Cc1nn(C)c2c1c(-c1ccccc1)cc(=O)n2CC(=O)NC(C)c1ccccc1 (configuration not stated)	none
Cc1ccc(C(=O)C2=C(O)C(=O)N(CCCN(C)C)C23C(=O)N(C)c2ccccc23)o1 (configuration not stated)	none
Fc1ccc(CNc2nc(-c3ccc(Cl)cc3)cc(C(F)(F)F)n2)cc1	none
CC1Sc2ccc(S(=O)(=O)N3CCC(C(=O)NCCc4ccccc4)CC3)cc2NC1=O (configuration not stated)	none
CCOC(=O)c1c(NC(=O)C(C)Sc2cn(CCNC(=O)c3c(F)cccc3F)c3ccccc23)sc2c1CCC2 (configuration not stated)	none
CCCCCn1c(=O)[nH]c2cc(C(=O)N3CCN(c4cc(Cl)ccc4C)CC3)ccc2c1=O	none
O=C(NCc1cccc(Br)c1)c1ccc(-n2cnc3cccnc32)cc1	none
Cc1ccc(C2C(C#N)=C(N)Oc3n[nH]c(C)c32)cc1 (configuration not stated)	none
CC(C)CN1CCc2nc(N3CCN(C)CC3)ncc2C1	none
O=C(Nc1ccc(S(=O)(=O)N2CCCCCC2)cc1)c1[nH]ncc1[N+](=O)[O-]	D1 antagonist -33.6
O=C(CSc1nc2c([nH]c3ccccc32)c(=O)n1-c1ccc(Cl)cc1)N1CCOCC1	none
COc1ccc(CNC(=O)C(CC(C)C)NS(=O)(=O)c2ccc3c(c2)oc(=O)n3C)cc1 (configuration not stated)	none
O=C(NCc1cccnc1)c1ccc(Br)o1	D1 antagonist -32
O=S(=O)(NCC(c1ccco1)N1CCN(c2ccccc2)CC1)c1ccc(F)cc1 (configuration not stated)	D1 antagonist -30.3
CS(=O)(=O)Oc1ccc2c(c1)O/C(=C\c1cccnc1)C2=O	none
COc1ccc(OC)c(CNC(=O)c2ccc3c(c2)c(C)c(C)n3Cc2ccc(Cl)cc2)c1	none
Cc1csc(SC(C)C(=O)Nc2ccc(S(=O)(=O)N3CCCC3)cc2)n1 (configuration not stated)	D1 antagonist -40
Cc1cc(NCc2ccccc2)nc2ccccc12	D1 antagonist -66, D1 agonist 34
Oc1c(Br)cc(Br)cc1CNc1ccc(F)cc1	D1 antagonist -39
OC(COc1ccc2cc(Br)ccc2c1)CN1CCCC1 (configuration not stated)	D1 antagonist -66, D1 agonist 68
COc1ccccc1C(=O)N/C(=C\c1cn(S(=O)(=O)N(C)C)c2ccccc12)C(=O)NCCCn1ccnc1	none
COc1ccc(CNCCC(c2ccc(F)cc2)c2ccc(OC)cc2)cc1 (configuration not stated)	D1 agonist 34
O=C(Nc1cccnc1)c1ccc(COc2ccccc2Br)cc1	D1 antagonist -69
CC(=O)c1cccc(NC(=O)c2nc3ccccc3n(C)c2=O)c1	none
CCOc1ccc(NC(=O)Nc2cc(C(C)C)c(O)cc2C)cc1	D1 antagonist -46.6
COc1ccc(NC(=S)NC(=O)/C=C/c2ccccc2)cc1	none
O=S(=O)(NCC(c1cccs1)S(=O)(=O)c1ccccc1)c1ccccc1 (configuration not stated)	none (no result: D1 antagonist)
CCOC(=O)COc1ccc(S(=O)(=O)Nc2ccc3c(c2)OCO3)cc1	D1 agonist 63
O=C(COC(=O)Cc1cccc(F)c1)NCCc1ccccc1	D1 antagonist -68
CC(C)CCNC(=O)c1ccc(Cn2c(=O)c3cccn3c3cccnc32)cc1	none
O=S(=O)(N1CCCCC1)N1CCN(CC(O)COc2ccc3cc(Br)ccc3c2)CC1 (configuration not stated)	none
CCOC(=O)c1c(NC(=O)c2cc(-c3cccc(OC)c3)on2)sc2c1CCCC2	none
Cc1cccc(OCC(=O)Nc2ccc(C(=O)OCc3cc(=O)n4nc(C5CC5)sc4n3)cc2)c1	none
Cc1ccc(-c2c(C(=O)N/N=C/c3ccc(OC(C)C)cc3)nnn2-c2nonc2N)cc1	TRHR PAM 33, D1 agonist 55
Cc1nc(SCC(=O)c2ccc(F)cc2)c([N+](=O)[O-])[nH]1	none
O=C(Nc1ccc(-c2cn3cccnc3n2)cc1)c1cc(Br)ccc1Cl	none
Cc1ccc(C(=O)CSc2ncnc3ccccc23)o1	none
CCC(=O)NC(=S)Nc1ccccc1OC	none
N=c1sccn1CC(=O)Nc1ccc(SC(F)F)cc1	D1 agonist 46
Cc1ccc(C)n1-c1ccc(C(=O)NCc2ccncc2)cc1	TRHR PAM 31
Cc1ccc(CN(Cc2ccccc2)C(=S)NCC(=O)NCc2cccnc2)o1	D1 antagonist -48
Cc1ccc(/C=C/c2nc3ccccc3c(=O)[nH]2)cc1	D1 antagonist -40
Cc1cccc(C(=O)OCC(=O)NC(=O)Cc2ccccc2)c1O	none
COc1cccc(CCNC(=O)C2CCC(=O)N(Cc3cccc(OC)c3)C2)c1 (configuration not stated)	D1 antagonist -52
COc1ccc(OC)c(NC(=O)CCN2CCN(c3ccccc3OC)CC2)c1	D1 antagonist -64
O=C(O)C1CCCCC1C(=O)Nc1ccccc1Nc1ccccc1 (configuration not stated)	D1 antagonist -41.0
OC(COCCOc1ccc(Br)cc1)CN1CCN(Cc2ccccc2)CC1 (configuration not stated)	D1 antagonist -31
CCOC(=O)CNS(=O)(=O)c1ccc(S(=O)(=O)N2CCCC2)cc1	D1 antagonist -103
CCN(CC)c1ccc(NC(=O)C2CCN(c3nnc(-n4cccc4)s3)CC2)c(C)c1	D1 antagonist -37.7
CCOC(=O)C1=C(C)N=c2s/c(=C/c3ccc(OCC(=O)O)cc3)c(=O)n2C1c1ccc(SC)cc1 (configuration not stated)	D1 agonist 30.4
COc1ccc(C(=O)O)cc1S(=O)(=O)Nc1ccc(C)cc1	D1 antagonist -70

Screens from PubChem BioAssay.
